# Laboratory results taken from PMC7862700, “An all-to-all approach to the identification of sequence-specific readers for epigenetic DNA modifications on cytosine”.
# Tests used:
# Assay in all cases: DAPPL (digital affinity profiling via proximity ligation, sequencing); 10 mM Tris-HCl pH 7.5, 50 mM NaCl, 1 mM DTT, 4% glycerol, room temperature, 30 min; GST-TFs on glutathione beads, 16-mer random dsDNA library, 0.1% formaldehyde crosslink after washing; high values mean tight binding
# FLI1 = biological target: T1, FLI1 (Homo sapiens, UniProt Q01543 1-452); conditions: protein: recombinant; tags: N-terminal GST; dsDNA, one strand shown
# T1 sequence: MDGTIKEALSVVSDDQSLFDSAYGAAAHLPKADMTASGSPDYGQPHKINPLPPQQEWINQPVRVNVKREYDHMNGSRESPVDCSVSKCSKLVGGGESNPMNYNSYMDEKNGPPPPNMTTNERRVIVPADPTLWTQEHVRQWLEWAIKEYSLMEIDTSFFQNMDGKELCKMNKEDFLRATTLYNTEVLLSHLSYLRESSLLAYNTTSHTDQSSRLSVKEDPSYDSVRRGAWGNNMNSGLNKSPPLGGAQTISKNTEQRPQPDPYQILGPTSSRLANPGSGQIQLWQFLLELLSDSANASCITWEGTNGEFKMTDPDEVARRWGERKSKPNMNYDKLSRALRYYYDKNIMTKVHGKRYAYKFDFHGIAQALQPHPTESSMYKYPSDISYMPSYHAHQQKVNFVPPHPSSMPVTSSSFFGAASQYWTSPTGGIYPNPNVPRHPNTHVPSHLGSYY
# Outline: (§1)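 Pools of DNA-barcoded human transcription factors, expressed in yeast as GST fusions on glutathione beads and combined with a tag-only sample, were incubated with 200 nmole of a 16-mer random double-stranded DNA library. Incubation took 30 min at room temperature in Tris/NaCl/DTT/glycerol buffer and was followed by washing, 0.1% formaldehyde crosslinking, proximity ligation (BsaI/T4 ligase, 1 h, 37 °C), PCR amplification and sequencing on an Illumina NextSeq500. Binding signal is the ratio of a hexamer's read frequency for a factor to its frequency for the tag-only sample.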
# ELK1 = biological target: T2, ELK1 (Homo sapiens, UniProt P19419 1-428); conditions: protein: recombinant; tags: N-terminal GST; dsDNA, one strand shown
# T2 sequence: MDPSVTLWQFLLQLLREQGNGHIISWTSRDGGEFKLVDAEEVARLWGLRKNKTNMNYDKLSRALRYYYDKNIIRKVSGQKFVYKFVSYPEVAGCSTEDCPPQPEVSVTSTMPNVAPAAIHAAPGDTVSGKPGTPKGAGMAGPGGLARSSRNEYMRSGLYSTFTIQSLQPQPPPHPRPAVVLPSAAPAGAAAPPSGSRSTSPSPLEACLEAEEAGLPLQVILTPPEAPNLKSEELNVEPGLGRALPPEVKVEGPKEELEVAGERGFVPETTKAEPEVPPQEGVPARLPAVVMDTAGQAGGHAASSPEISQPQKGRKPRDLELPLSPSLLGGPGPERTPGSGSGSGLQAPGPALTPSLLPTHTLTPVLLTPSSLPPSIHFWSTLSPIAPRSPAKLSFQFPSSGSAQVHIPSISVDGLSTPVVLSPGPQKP
# Outline: as §1
# GABPA = biological target: T3, GABPA (Homo sapiens, UniProt Q06546 1-454); conditions: protein: recombinant; tags: N-terminal GST; dsDNA, one strand shown
# T3 sequence: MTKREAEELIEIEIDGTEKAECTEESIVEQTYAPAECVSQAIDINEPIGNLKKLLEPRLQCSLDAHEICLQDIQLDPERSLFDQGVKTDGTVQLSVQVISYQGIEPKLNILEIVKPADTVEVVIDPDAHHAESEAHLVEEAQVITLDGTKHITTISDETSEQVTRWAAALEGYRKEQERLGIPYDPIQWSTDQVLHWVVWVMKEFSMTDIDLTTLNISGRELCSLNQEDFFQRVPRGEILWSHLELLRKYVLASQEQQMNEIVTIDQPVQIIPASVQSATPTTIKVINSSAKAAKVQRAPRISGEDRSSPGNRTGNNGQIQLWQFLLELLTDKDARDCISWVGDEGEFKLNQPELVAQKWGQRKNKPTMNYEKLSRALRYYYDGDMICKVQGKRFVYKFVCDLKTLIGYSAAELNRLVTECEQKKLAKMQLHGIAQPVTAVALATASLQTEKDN
# Outline: as §1
# ERG = biological target: T4, ERG (Homo sapiens, UniProt P11308 1-479); conditions: protein: recombinant; tags: N-terminal GST; dsDNA, one strand shown
# T4 sequence: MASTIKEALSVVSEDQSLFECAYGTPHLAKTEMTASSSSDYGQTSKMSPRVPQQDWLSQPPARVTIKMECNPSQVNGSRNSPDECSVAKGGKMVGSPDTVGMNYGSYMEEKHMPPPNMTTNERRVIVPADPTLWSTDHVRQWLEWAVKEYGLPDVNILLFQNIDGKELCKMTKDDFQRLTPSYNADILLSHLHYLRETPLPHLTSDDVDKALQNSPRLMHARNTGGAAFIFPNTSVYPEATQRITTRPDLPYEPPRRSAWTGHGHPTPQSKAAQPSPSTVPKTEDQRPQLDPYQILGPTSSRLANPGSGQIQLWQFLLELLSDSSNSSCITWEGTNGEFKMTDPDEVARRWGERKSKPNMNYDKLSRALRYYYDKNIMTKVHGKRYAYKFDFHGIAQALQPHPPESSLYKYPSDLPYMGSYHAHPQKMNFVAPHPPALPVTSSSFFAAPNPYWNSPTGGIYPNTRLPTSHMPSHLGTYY
# Outline: as §1
# ELF1 = ELF1 (Homo sapiens, UniProt P32519 1-619); conditions: protein: recombinant; tags: N-terminal GST; dsDNA, one strand shown
# Chain of ELF1 (P32519 whole entry): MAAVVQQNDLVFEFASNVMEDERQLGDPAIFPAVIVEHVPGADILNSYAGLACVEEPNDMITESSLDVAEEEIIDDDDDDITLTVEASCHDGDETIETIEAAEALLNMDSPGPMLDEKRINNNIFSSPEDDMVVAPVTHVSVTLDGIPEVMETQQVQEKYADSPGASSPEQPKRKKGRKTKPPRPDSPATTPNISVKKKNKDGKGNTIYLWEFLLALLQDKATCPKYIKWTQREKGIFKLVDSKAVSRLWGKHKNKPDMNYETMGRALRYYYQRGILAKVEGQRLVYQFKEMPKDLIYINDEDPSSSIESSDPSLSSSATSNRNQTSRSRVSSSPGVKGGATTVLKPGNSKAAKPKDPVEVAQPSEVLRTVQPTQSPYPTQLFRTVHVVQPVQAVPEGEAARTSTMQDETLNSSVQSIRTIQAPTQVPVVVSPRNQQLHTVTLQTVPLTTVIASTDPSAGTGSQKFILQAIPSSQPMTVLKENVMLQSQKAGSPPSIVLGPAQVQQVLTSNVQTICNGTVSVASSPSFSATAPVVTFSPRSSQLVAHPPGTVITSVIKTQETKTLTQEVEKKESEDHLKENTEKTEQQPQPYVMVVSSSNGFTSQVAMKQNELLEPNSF
# Outline: as §1
# EHF = biological target: T5, EHF (Homo sapiens, UniProt Q9NZC4 1-300); conditions: protein: recombinant; tags: N-terminal GST; dsDNA, one strand shown
# T5 sequence: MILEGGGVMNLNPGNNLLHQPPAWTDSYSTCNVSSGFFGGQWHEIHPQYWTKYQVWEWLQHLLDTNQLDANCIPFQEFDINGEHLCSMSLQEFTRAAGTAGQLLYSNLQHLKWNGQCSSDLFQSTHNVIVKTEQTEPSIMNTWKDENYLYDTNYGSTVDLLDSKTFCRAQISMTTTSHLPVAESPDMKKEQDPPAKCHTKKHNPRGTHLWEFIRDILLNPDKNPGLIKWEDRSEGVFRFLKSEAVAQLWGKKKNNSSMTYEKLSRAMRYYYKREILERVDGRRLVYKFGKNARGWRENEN
# Outline: as §1
# SPI1 = SPI1 (Homo sapiens, UniProt P17947 1-270); conditions: protein: recombinant; tags: N-terminal GST; dsDNA, one strand shown
# Outline: as §1
# SPIB = SPIB (Homo sapiens, UniProt Q01892 1-262); conditions: protein: recombinant; tags: N-terminal GST; dsDNA, one strand shown
# Chain of SPIB (Q01892 whole entry): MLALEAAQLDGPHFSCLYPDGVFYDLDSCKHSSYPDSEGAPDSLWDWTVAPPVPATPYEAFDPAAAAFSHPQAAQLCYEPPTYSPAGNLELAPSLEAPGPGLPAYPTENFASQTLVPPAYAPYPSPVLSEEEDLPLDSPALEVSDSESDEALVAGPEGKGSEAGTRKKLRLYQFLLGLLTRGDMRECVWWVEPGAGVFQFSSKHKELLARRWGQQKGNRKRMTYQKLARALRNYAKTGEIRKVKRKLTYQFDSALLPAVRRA
# Outline: as §1
# ELK3 = biological target: T6, ELK3 (Homo sapiens, UniProt P41970 1-407); conditions: protein: recombinant; tags: N-terminal GST; dsDNA, one strand shown
# T6 sequence: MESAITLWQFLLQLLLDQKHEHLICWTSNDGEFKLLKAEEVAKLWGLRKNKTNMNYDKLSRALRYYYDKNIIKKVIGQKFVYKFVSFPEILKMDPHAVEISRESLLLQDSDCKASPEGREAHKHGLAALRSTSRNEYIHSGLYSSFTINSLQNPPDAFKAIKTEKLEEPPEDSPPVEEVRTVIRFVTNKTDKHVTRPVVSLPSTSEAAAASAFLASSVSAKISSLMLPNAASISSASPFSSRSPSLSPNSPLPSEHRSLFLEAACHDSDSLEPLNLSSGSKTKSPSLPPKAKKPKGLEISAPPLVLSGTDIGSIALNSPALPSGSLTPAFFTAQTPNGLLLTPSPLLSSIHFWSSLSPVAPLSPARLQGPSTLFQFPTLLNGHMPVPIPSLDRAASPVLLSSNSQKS
# Outline: as §1
# FEV = biological target: T7, FEV (Homo sapiens, UniProt Q99581 1-238); conditions: protein: recombinant; tags: N-terminal GST; dsDNA, one strand shown
# T7 sequence: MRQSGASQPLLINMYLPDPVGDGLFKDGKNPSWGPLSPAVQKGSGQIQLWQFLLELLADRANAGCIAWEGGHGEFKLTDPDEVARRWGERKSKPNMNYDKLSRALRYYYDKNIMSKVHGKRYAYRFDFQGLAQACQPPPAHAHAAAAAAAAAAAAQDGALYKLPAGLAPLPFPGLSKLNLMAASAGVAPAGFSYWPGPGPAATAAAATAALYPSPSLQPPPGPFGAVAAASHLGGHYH
# Outline: as §1
# ETV5 = ETV5 (Homo sapiens, UniProt P41161 1-510); conditions: protein: recombinant; tags: N-terminal GST; dsDNA, one strand shown
# Chain of ETV5 (P41161 whole entry): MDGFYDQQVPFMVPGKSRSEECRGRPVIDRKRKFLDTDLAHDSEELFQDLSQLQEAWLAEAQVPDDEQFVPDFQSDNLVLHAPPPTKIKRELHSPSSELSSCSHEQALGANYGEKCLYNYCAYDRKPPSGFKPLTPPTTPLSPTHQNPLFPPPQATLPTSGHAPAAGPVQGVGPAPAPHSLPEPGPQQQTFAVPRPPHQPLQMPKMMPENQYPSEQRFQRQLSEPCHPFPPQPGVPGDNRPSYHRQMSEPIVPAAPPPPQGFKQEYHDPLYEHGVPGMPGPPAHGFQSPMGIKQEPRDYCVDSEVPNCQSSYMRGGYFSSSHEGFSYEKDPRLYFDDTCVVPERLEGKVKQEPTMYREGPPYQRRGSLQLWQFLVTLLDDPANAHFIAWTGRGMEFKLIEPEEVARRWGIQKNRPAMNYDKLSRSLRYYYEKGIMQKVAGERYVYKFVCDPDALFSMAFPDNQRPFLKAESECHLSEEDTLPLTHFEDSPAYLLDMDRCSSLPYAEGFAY
# Outline: as §1
# HSF1 = HSF1 (Homo sapiens, UniProt Q00613 1-529); conditions: protein: recombinant; tags: N-terminal GST; chain copies: 3; dsDNA, one strand shown
# Chain of HSF1 (Q00613 whole entry): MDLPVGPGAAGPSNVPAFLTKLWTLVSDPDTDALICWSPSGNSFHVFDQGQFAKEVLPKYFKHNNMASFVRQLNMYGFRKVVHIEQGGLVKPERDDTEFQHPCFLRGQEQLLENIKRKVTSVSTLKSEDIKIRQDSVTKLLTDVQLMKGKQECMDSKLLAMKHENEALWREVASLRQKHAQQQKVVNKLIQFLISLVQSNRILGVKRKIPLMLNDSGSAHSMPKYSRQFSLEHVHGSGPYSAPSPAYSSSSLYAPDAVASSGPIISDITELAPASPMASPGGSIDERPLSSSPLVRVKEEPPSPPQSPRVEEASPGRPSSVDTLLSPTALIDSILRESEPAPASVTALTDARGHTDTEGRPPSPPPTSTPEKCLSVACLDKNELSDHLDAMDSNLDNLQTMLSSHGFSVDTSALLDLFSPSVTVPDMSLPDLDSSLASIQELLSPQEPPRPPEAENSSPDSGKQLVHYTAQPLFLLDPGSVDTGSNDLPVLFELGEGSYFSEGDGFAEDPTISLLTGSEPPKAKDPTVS
# Outline: as §1
# SPIC = biological target: T8, SPIC (Homo sapiens, UniProt Q8N5J4 1-248); conditions: protein: recombinant; tags: N-terminal GST; dsDNA, one strand shown
# T8 sequence: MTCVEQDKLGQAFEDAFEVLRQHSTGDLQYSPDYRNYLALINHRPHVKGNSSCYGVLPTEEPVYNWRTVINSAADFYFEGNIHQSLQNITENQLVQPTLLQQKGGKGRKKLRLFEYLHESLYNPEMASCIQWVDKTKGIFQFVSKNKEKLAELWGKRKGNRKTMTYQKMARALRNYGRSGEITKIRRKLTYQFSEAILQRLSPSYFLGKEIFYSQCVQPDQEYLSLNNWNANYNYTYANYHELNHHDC
# Outline: as §1
# ELF4 = ELF4 (Homo sapiens, UniProt Q99607 1-663); conditions: protein: recombinant; tags: N-terminal GST; dsDNA, one strand shown
# Chain of ELF4 (Q99607 whole entry): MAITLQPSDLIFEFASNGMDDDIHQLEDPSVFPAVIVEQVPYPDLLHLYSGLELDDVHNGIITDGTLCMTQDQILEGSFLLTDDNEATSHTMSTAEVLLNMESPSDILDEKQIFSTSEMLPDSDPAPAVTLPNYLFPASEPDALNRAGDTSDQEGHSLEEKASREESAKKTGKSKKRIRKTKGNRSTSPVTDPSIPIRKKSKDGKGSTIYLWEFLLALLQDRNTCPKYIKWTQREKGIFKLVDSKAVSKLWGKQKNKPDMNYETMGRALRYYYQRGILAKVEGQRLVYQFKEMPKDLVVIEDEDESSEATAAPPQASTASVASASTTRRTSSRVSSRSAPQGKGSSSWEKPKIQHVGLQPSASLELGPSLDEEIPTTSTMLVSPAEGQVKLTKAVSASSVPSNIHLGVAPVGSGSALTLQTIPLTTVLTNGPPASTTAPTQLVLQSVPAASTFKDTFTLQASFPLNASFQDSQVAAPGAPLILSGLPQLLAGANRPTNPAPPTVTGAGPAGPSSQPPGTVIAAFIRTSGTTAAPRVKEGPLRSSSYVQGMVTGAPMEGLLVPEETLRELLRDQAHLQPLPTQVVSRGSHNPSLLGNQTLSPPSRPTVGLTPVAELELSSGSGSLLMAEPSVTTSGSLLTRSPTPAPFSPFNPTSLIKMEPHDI
# Outline: as §1
# ELK4 = biological target: T9, ELK4 (Homo sapiens, UniProt P28324-2 1-405); conditions: protein: recombinant; tags: N-terminal GST; dsDNA, one strand shown
# T9 sequence: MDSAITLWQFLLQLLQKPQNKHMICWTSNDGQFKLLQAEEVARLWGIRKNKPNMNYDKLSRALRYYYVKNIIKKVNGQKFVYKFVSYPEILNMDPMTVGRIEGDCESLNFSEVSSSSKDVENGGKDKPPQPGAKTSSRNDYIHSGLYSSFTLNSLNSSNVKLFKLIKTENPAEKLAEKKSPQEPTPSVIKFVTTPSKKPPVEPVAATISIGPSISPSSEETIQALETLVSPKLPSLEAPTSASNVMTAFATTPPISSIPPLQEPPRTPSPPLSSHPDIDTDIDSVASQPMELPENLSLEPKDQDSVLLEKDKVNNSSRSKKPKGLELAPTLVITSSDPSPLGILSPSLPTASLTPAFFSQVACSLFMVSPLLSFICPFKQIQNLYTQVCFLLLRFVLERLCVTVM
# Outline: as §1
# ETV2 = biological target: T10, ETV2 (Homo sapiens, UniProt O00321 1-342); conditions: protein: recombinant; tags: N-terminal GST; dsDNA, one strand shown
# T10 sequence: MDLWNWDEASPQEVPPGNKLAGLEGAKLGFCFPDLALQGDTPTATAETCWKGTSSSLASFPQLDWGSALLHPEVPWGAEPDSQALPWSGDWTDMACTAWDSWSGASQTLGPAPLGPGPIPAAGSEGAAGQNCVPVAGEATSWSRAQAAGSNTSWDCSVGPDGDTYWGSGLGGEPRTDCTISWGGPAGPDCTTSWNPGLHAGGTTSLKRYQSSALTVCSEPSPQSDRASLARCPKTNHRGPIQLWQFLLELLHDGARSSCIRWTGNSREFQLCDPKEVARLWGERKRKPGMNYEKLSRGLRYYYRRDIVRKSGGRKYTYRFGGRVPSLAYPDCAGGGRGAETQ
# Outline: as §1
# ELF3 = biological target: T11, ELF3 (Homo sapiens, UniProt P78545 1-371); conditions: protein: recombinant; tags: N-terminal GST; dsDNA, one strand shown
# T11 sequence: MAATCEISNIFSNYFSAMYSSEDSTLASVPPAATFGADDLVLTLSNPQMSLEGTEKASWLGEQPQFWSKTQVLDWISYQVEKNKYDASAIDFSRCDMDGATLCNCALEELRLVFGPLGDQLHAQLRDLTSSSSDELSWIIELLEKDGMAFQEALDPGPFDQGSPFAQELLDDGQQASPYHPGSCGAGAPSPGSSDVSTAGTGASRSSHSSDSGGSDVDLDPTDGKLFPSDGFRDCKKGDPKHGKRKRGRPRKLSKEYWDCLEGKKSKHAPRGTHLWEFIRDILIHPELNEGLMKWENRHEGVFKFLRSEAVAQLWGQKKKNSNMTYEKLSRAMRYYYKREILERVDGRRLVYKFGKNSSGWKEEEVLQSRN
# Outline: as §1
# CRX = CRX (Homo sapiens, UniProt O43186 1-299); conditions: protein: recombinant; tags: N-terminal GST; dsDNA, one strand shown
# Chain of CRX (O43186 whole entry): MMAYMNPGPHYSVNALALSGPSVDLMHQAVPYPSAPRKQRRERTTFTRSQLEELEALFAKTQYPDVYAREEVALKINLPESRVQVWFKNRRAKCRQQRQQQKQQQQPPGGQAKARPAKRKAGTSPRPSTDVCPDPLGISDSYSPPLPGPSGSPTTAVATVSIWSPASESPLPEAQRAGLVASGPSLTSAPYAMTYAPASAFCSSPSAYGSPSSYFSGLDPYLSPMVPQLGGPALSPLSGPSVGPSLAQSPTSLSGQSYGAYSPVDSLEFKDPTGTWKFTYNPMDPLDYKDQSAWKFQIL
# Outline: as §1
# ETV1 = ETV1 (Homo sapiens, UniProt P50549 1-477); conditions: protein: recombinant; tags: N-terminal GST; dsDNA, one strand shown
# Chain of ETV1 (P50549 whole entry): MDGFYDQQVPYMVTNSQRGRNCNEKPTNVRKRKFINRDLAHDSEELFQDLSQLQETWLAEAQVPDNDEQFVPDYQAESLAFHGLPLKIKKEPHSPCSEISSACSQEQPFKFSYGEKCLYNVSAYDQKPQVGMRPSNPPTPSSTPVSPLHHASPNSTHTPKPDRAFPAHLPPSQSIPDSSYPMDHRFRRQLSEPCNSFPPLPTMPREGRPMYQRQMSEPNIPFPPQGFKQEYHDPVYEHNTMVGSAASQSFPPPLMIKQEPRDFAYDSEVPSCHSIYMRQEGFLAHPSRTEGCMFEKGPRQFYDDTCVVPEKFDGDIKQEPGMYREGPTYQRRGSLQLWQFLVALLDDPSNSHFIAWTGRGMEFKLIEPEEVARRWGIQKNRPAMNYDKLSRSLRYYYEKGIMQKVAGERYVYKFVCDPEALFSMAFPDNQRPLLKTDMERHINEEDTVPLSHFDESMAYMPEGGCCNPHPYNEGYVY
# Outline: as §1
sequence,measurement,setting,value
ATCTCC,binding signal,FLI1,"1.61 fold enrichment (6-mer frequency, TF over GST control)"
same,binding signal,ELK1,"1.5 fold enrichment (6-mer frequency, TF over GST control)"
same,binding signal,GABPA,"1.56 fold enrichment (6-mer frequency, TF over GST control)"
same,binding signal,ERG,"1.51 fold enrichment (6-mer frequency, TF over GST control)"
same,binding signal,ELF1,"1.47 fold enrichment (6-mer frequency, TF over GST control)"
same,binding signal,EHF,"1.6 fold enrichment (6-mer frequency, TF over GST control)"
same,binding signal,SPI1,"1.37 fold enrichment (6-mer frequency, TF over GST control)"
same,binding signal,SPIB,"1.49 fold enrichment (6-mer frequency, TF over GST control)"
same,binding signal,ELK3,"1.42 fold enrichment (6-mer frequency, TF over GST control)"
same,binding signal,FEV,"1.5 fold enrichment (6-mer frequency, TF over GST control)"
same,binding signal,ETV5,"1.48 fold enrichment (6-mer frequency, TF over GST control)"
same,binding signal,HSF1,"1.67 fold enrichment (6-mer frequency, TF over GST control)"
same,binding signal,SPIC,"1.49 fold enrichment (6-mer frequency, TF over GST control)"
same,binding signal,ELF4,"1.57 fold enrichment (6-mer frequency, TF over GST control)"
same,binding signal,ELK4,"1.47 fold enrichment (6-mer frequency, TF over GST control)"
same,binding signal,ETV2,"1.48 fold enrichment (6-mer frequency, TF over GST control)"
same,binding signal,ELF3,"1.3 fold enrichment (6-mer frequency, TF over GST control)"
same,binding signal,CRX,"2.01 fold enrichment (6-mer frequency, TF over GST control)"
same,binding signal,ETV1,"1.57 fold enrichment (6-mer frequency, TF over GST control)"
